Hits are enriched below; roughly 12% of the tested compounds scored in any of these assays.
G9a block: G9a (human) methyltransferase inhibition; Q96KQ7; G9a H3K9 monomethylation, AlphaScreen, 2 h; Potency, µM (highest dose often 102 µM), inactives show at the top dose activity, negative = inhibition, actives largely listed as inhibitors; 350,000 compounds, 8.8% hits; also: % is scaled to controls: 0 for no effect and ±100 for the full control effect; nearly all actives have a fitted effect of over 75% in size
Target sequence (Q96KQ7 913-1193 limits assumed): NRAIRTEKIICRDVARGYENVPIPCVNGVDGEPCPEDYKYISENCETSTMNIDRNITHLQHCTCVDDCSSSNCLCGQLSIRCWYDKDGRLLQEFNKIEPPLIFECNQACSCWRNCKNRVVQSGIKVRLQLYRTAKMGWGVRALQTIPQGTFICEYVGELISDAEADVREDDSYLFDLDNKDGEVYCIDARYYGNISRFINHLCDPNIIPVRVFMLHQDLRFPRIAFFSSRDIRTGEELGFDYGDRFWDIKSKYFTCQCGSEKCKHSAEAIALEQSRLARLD
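Enzyme 20 nM + cpd, 15 min RT; add b-H3K9 pep 500 nM / SAM 20 uM; 2 h RT; anti-H3K9me1 Ab 0.5 ug/mL + SA donor / anti-rabbit acceptor beads 20 ug/mL each, 10 min; AlphaScreen read.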
BAZ2B block: blocks human BAZ2B. AID 504333. 360,000 compounds, 4.4% hits. Potency, µM (series often up to 114 µM), without a hit: at the top dose activity change, negative = inhibition, actives largely listed as inhibitors. AlphaScreen BAZ2B-H3K14Ac peptide displacement; also: % is scaled to controls: 0 for no effect and ±100 for the full control effect; nearly all actives have a fitted effect of over 60% in size
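Inhibition is scored as reduced AlphaScreen emission. The BAZ2B/b-H3(5-23)K14Ac complex (50 nM each) in PBS pH 7.4, 0.01% Tween-20 meets compound (up to 110 uM) for 30 min at RT before bead addition.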
JMJD2A Tudor inh: blocks the human JMJD2A Tudor domain | Potency, µM (titrated, usually from 114 µM), without a hit: at the highest dose activity change, negative = inhibition, most hits filed as inhibitors | AlphaScreen JMJD2A-Tudor / H3K4me3 peptide binding | 390,000 compounds, 4.4% hits | O75164 | AID 504339; also: % is scaled to controls: 0 for no effect and ±100 for the full control effect; nearly all actives have a fitted effect of over 50% in size
HP1b chromo inh: HP1-beta chromodomain-methylated histone interaction inhibition | AID 540317 | AlphaScreen HP1-beta / biotin-H3K9me3 peptide binding | Potency, µM (titrated, usually from 114 µM), inactives show at the top dose activity change, negative = inhibition, actives largely listed as inhibitors | 390,000 compounds, 0.56% hits | P83916; also: nearly all actives have a fitted effect of over 70% in size
Target sequence (P83916 whole entry, looked up): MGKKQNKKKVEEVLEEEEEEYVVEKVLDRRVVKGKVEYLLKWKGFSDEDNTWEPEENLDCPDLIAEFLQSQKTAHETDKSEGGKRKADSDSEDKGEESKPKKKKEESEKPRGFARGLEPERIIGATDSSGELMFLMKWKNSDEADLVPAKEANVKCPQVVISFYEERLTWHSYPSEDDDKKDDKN
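AlphaScreen: HP1-beta (50 nM) preformed 30 min with biotin-H3(1-18)K9me3 peptide (50 nM) in PBS pH 7.4, 0.01% Tween-20. Compound added for 30 min at RT, then streptavidin donor/nickel chelate acceptor beads (10 ug/mL) for 30 min.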
Sfp inh: blocks B. subtilis Sfp PPTase activity; Potency, µM, for inactives: largest response in the series, negative = inhibition, hits mostly inhibitors; Biochemical Sfp PPTase activity, qHTS; 310,000 compounds, 3.5% hits;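 also: the enzyme is Sfp with the accession as filed and its product quenches rhodamine fluorescence; 0% = enzyme reaction without inhibitor and -100% = no enzyme wells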
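With Hepes-Na pH 7.6 buffer containing 10 mM MgCl2, Sfp (15 nM) modified BHQ-2-YbbR (12.5 uM) using rhodamine-CoA (5 uM). Two reads 30 minutes apart at 525/598 nm yielded each well's rate.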
Active calls of the source: *; ! = a repeat was not active; [ ] = dose if it differs, or a comment. Calls follow the shape of the dose curve; as a rule, active = well fitted curve in the direction sought with a large enough effect; inconclusive = small, poorly fitted or top-dose-only effect, or another doubt; inactive = no such curve, though single readings can be large; an effect the other way counts as inactive or inconclusive. Potency is read from the fitted curve at half-maximal effect.

For Cc1ccc(Cl)cc1N1CCN(S(=O)(=O)c2cccc(S(=O)(=O)N3CCCC3)c2)CC1 the results were G9a block -12%[12.7 µM], BAZ2B block -4%, JMJD2A Tudor inh -8%, HP1b chromo inh 25% and Sfp inh 13%.
`CCOC(=O)c1scc(-c2ccc(C)cc2)c1S(=O)(=O)Nc1ccc(F)c(F)c1` gave G9a block -35%[59 µM], BAZ2B block -13%, JMJD2A Tudor inh -24% and HP1b chromo inh -27%.
`COc1nc(-c2ccccc2)ccc1-c1noc(-c2ccco2)n1` gave G9a block inconclusive, BAZ2B block 6%, JMJD2A Tudor inh 50µM*, HP1b chromo inh inconclusive and Sfp inh inconclusive.
For O=C(/C=C/c1cccc(F)c1)Nc1ccc(S(=O)(=O)Nc2ncccn2)cc1 the results were G9a block -35%, BAZ2B block -6%, JMJD2A Tudor inh -17%, HP1b chromo inh -1% and Sfp inh 8%.
O=C(O)C(Cc1c[nH]c2ccccc12)NS(=O)(=O)c1cccc(Cl)c1Cl (configuration not stated) was read as G9a block -18%, BAZ2B block 89µM*, JMJD2A Tudor inh -11%, HP1b chromo inh 16% and Sfp inh 3%.
Screening Cc1ccc(NC(=O)/C=C\C(=O)N(c2ccc(C(C)C)cc2)C(C(=O)NCc2ccco2)c2ccc(Cl)cc2)cc1 (configuration not stated) returned G9a block inconclusive, BAZ2B block -17%, JMJD2A Tudor inh -28% and HP1b chromo inh 24%.
O=C1CC(=O)Nc2cc(S(=O)(=O)Nc3cccc(Br)c3)ccc2N1 was read as G9a block 0%[59 µM], BAZ2B block -16%, JMJD2A Tudor inh -2% and HP1b chromo inh 48%.
`CCCNc1nc(C#N)nc(Nc2ccccc2)n1` gave JMJD2A Tudor inh -2%.
For COc1ccccc1N1CCN(C(=O)Cn2ncc3ccsc3c2=O)CC1 the results were G9a block 37%[59 µM], BAZ2B block 2%, JMJD2A Tudor inh -21% and HP1b chromo inh 74%.
CC(C)Oc1cccc(C(=O)Nc2ccc3oc(-c4cccc(Cl)c4)nc3c2)c1 was read as G9a block -8%[59 µM], BAZ2B block 0%, JMJD2A Tudor inh -8% and HP1b chromo inh 31%.
`O=S(=O)(NCCNC/C=C/c1ccc(Br)cc1)c1cccc2cnccc12` gave G9a block 50µM*! and Sfp inh -6%.
Screening CC(=O)c1ccc(-n2nnnc2SCC(=O)Nc2sc(C)c(C)c2C#N)cc1 returned G9a block -14%, BAZ2B block 7%, JMJD2A Tudor inh inconclusive, HP1b chromo inh 12% and Sfp inh 50µM*.
COc1ccc(-c2csc(NCc3ccco3)n2)cc1C was read as G9a block inconclusive, BAZ2B block 45µM*, JMJD2A Tudor inh inconclusive, HP1b chromo inh inconclusive and Sfp inh -4%.
COc1ccc(Br)cc1CNc1ccc2[nH]c(=O)[nH]c2c1 was read as G9a block inconclusive, BAZ2B block 40µM*, JMJD2A Tudor inh 50µM*, HP1b chromo inh inconclusive and Sfp inh -9%.
C=CCN(C(=O)CSC1=NC(=O)CN1C(C)=O)c1nc(C)c(-c2ccccc2)s1 was read as G9a block 40µM*, BAZ2B block 35µM*, JMJD2A Tudor inh inconclusive, HP1b chromo inh 8% and Sfp inh -5%.
COC(=O)C1=COC(C)C2CN3CCc4c([nH]c5cc(OC)c(OC)cc45)C3CC12 (configuration not stated) was read as G9a block -32%[12.7 µM], BAZ2B block 50µM*, JMJD2A Tudor inh 25µM*, HP1b chromo inh inconclusive and Sfp inh 3%.
`Cc1cccc(C(=O)Nc2ccc(N3CCC(N4CCCCC4)CC3)c(C(=O)O)c2)c1` gave G9a block -32%[59 µM], BAZ2B block -14%, JMJD2A Tudor inh -20% and HP1b chromo inh 19%.
For O=C(Cn1c(C(=O)OCCO)cc2ccccc21)c1ccccc1 the results were G9a block -8%[0.501 µM], BAZ2B block 6%, JMJD2A Tudor inh -6%, HP1b chromo inh 34% and Sfp inh 22%.
For COc1ccc(Br)cc1/C=N/n1c(COc2ccccc2)n[nH]c1=S the results were G9a block 45µM*, BAZ2B block 1%, JMJD2A Tudor inh -9%, HP1b chromo inh 12% and Sfp inh 2%.
COCC(C)NCc1cccc([N+](=O)[O-])c1 (configuration not stated) was read as G9a block 20µM*, BAZ2B block 50µM*, JMJD2A Tudor inh 3.2µM*, HP1b chromo inh inconclusive and Sfp inh -6%.
For O=C(NCCCN1CCc2ccccc2C1)C1CCN(S(=O)(=O)N2CCCC2)CC1 the results were G9a block 27%[0.501 µM], BAZ2B block 50µM*, JMJD2A Tudor inh -25%, HP1b chromo inh 16% and Sfp inh -9%.
CC1CCN(C(=O)/C(=C/c2ccccc2Cl)c2ccccc2)CC1 was read as G9a block -6%[59 µM], BAZ2B block 0%, JMJD2A Tudor inh -18%[11.4 µM], HP1b chromo inh 28% and Sfp inh 79µM*.
`COc1ccc(-c2oc(/N=C/N3CCOCC3)c(C#N)c2-c2ccc(OC)cc2)cc1` gave G9a block inconclusive, BAZ2B block -6%, JMJD2A Tudor inh inconclusive, HP1b chromo inh -2% and Sfp inh -9%.
For Cc1nc(C)c(-c2ccc(SCC(=O)Nc3cccc(F)c3)nn2)s1 the results were G9a block 22µM*, BAZ2B block -16%, JMJD2A Tudor inh inconclusive, HP1b chromo inh 38% and Sfp inh -2%.
CCn1c2ccccc2c2nnc(SCCN3CCOCC3)nc21 was read as G9a block 0%[0.501 µM], BAZ2B block 6%, JMJD2A Tudor inh -9%, HP1b chromo inh 40% and Sfp inh inconclusive.
Screening O=C(NCc1ccccc1)C1=C[C@@H](C2CCCCC2)C[C@@H](OCCCCO)O1 returned JMJD2A Tudor inh -24% and HP1b chromo inh 16%.
Screening Cc1ccccc1C(=O)NC(=S)NCc1cccnc1 returned G9a block inconclusive, BAZ2B block -18%, JMJD2A Tudor inh -8%, HP1b chromo inh 10% and Sfp inh -3%.
Screening CC(=O)N1c2c(cc(Br)cc2S(=O)(=O)N2CCN(C(=O)c3ccco3)CC2)CC1C (configuration not stated) returned G9a block inconclusive, BAZ2B block -1%, JMJD2A Tudor inh 22µM*, HP1b chromo inh -10% and Sfp inh 22%.
For O=C(CSc1ccc(Cl)cc1)NCc1ccco1 the results were BAZ2B block -34%, JMJD2A Tudor inh -15%, HP1b chromo inh 38% and Sfp inh 89µM*.
CCCCNC(=S)NC(C)(C)CO was read as G9a block 11µM*, BAZ2B block -3%, JMJD2A Tudor inh -10%, HP1b chromo inh 20% and Sfp inh 9%.
